About 8,800 targets were measured; listed, in parts, are those with a hit and a random draw of the rest. About 0.5% of all pairs of compound and target were hits.
Experiments:
Test in all cases: log2 fold change, soluble protein after heating vs DMSO (PISA); higher = thermal stabilisation; K562 lysate, 10 uM; active = over 0.2 and 3.5 SD of the protein, either way, in both replicates (recomputed)
nilotinib = compound: Cc1cn(-c2cc(NC(=O)c3ccc(C)c(Nc4nccc(-c5cccnc5)n4)c3)cc(C(F)(F)F)c2)cn1 [nilotinib]
How it was run: (§1)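 Following dounce homogenisation of K562 pellets in PBS pH 7.4 with 1 mM MgCl2, crude extract at 1 mg/mL protein was incubated for 30 min with 10 μM compound. Aliquots were then heated for 3 min over 48°C-58°C and pooled, NP-40 was added to 0.5% at 4°C, and soluble protein was recovered as the supernatant at 21,000xg for 90 min. Channel-sum-equalised TMTpro 16plex LC-MS/MS quantified this protein. Each value, from duplicates, is a log-two fold change in thermal stability relative to solvent controls.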

[1] = compound: Cc1nc(Nc2n[nH]c3c2CN(C(=O)N[C@H](CN(C)C)c2ccccc2)C3(C)C)c2sccc2n1
How it was run: as §1

dasatinib = compound: Cc1nc(Nc2ncc(C(=O)Nc3c(C)cccc3Cl)s2)cc(N2CCN(CCO)CC2)n1 [dasatinib]
How it was run: as §1

[2] = compound: Cc1ncc(-c2ccnc(Nc3ccc(S(C)(=O)=O)cc3)n2)n1C(C)C
How it was run: as §1

[3] = compound: Cn1cc(-c2ccc3c(c2)CCN3C(=O)Cc2cccc(C(F)(F)F)c2)c2c(N)ncnc21
How it was run: as §1

quisinostat = compound: Cn1cc(CNCC2CCN(c3ncc(C(=O)NO)cn3)CC2)c2ccccc21 [quisinostat]
How it was run: as §1

tipifarnib = compound: Cn1cncc1[C@@](N)(c1ccc(Cl)cc1)c1ccc2c(c1)c(-c1cccc(Cl)c1)cc(=O)n2C [tipifarnib]
How it was run: as §1

[4] = compound: NC(=O)Nc1cc(-c2cccc(F)c2)sc1C(=O)N[C@H]1CCCNC1
How it was run: as §1

[5] = compound: NC(=O)c1cnc(N[C@@H]2CCCC[C@@H]2N)nc1Nc1cccc(-n2nccn2)c1
How it was run: as §1

[6] = compound: NC1(c2ccc(-c3nc4ccn5c(=O)[nH]nc5c4cc3-c3ccccc3)cc2)CCC1
How it was run: as §1

[7] = compound: NCC(=O)Nc1ccc(-n2nc(C(F)(F)F)cc2-c2ccc3c(ccc4ccccc43)c2)cc1
How it was run: as §1

vorinostat = compound: O=C(CCCCCCC(=O)Nc1ccccc1)NO [vorinostat]
How it was run: as §1

silmitasertib = compound: O=C(O)c1ccc2c(c1)nc(Nc1cccc(Cl)c1)c1ccncc12 [silmitasertib]
How it was run: as §1

[8] = compound: O=C1NC(=O)C(c2cnc3ccccn23)=C1c1cn2c3c(cc(F)cc13)CN(C(=O)N1CCCCC1)CC2
How it was run: as §1

entospletinib = compound: c1cn2cc(-c3ccc4cn[nH]c4c3)nc(Nc3ccc(N4CCOCC4)cc3)c2n1 [entospletinib]
How it was run: as §1

Measured: log2 fold change

DNM2 (UniProt P50570)
Sequence of UniProt P50570 (P50570 whole entry, looked up): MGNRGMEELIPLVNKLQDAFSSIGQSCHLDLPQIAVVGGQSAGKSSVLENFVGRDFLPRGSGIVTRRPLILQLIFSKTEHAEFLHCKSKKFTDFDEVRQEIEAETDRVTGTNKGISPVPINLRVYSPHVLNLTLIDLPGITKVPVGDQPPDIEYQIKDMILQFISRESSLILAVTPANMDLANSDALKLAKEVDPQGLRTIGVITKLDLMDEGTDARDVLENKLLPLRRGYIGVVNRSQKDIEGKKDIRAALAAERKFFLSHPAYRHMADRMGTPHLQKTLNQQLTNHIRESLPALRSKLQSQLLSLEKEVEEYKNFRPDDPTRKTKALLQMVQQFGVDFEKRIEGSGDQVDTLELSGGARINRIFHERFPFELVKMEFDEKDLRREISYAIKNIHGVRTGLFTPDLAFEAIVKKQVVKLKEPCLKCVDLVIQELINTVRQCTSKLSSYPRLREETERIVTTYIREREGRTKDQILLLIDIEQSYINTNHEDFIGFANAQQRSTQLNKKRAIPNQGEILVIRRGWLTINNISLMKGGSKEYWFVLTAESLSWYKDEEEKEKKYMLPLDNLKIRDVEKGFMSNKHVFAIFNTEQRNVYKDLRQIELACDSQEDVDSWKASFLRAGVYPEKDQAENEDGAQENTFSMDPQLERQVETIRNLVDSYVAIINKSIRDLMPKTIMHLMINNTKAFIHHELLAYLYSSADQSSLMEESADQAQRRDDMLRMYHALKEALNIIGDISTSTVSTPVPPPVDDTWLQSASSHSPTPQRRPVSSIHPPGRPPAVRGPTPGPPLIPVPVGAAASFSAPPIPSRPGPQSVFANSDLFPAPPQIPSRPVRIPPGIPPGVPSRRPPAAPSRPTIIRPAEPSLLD
active: vorinostat -0.27
inactive: nilotinib 0 | [1] -0.015 | dasatinib -0.045 | [2] -0.016 | [3] 0.028 | quisinostat 0.016 | tipifarnib 0.011 | [4] 0.034 | [5] 0.037 | [6] 0.009 | [7] 0.011 | silmitasertib 0.061 | [8] -0.021 | entospletinib 0.014

DOK1 (UniProt Q99704)
Sequence of UniProt Q99704 (Q99704 whole entry, looked up): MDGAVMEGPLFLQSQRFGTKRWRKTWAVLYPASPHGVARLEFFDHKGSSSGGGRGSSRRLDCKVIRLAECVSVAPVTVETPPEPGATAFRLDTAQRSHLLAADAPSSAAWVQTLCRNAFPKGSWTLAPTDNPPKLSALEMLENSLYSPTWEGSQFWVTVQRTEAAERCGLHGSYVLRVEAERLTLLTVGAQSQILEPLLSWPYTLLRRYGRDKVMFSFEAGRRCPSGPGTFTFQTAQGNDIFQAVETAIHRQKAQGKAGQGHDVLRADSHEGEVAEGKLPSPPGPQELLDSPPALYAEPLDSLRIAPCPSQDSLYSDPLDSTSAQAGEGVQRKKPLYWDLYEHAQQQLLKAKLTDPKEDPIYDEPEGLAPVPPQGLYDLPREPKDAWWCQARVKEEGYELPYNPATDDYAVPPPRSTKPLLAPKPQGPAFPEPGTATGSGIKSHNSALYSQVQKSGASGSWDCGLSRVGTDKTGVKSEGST
inactive: nilotinib -0.019 | [1] 0.05 | dasatinib 0.014 | [2] -0.103 | [3] 0.023 | quisinostat -0.032 | tipifarnib 0.048 | [4] 0.07 | [5] -0.055 | [6] 0.018 | [7] -0.036 | silmitasertib -0.043 | [8] -0.012 | entospletinib -0.011
active: vorinostat -0.297

CLASP1 (UniProt Q7Z460)
Sequence of UniProt Q7Z460 (Q7Z460 whole entry, looked up): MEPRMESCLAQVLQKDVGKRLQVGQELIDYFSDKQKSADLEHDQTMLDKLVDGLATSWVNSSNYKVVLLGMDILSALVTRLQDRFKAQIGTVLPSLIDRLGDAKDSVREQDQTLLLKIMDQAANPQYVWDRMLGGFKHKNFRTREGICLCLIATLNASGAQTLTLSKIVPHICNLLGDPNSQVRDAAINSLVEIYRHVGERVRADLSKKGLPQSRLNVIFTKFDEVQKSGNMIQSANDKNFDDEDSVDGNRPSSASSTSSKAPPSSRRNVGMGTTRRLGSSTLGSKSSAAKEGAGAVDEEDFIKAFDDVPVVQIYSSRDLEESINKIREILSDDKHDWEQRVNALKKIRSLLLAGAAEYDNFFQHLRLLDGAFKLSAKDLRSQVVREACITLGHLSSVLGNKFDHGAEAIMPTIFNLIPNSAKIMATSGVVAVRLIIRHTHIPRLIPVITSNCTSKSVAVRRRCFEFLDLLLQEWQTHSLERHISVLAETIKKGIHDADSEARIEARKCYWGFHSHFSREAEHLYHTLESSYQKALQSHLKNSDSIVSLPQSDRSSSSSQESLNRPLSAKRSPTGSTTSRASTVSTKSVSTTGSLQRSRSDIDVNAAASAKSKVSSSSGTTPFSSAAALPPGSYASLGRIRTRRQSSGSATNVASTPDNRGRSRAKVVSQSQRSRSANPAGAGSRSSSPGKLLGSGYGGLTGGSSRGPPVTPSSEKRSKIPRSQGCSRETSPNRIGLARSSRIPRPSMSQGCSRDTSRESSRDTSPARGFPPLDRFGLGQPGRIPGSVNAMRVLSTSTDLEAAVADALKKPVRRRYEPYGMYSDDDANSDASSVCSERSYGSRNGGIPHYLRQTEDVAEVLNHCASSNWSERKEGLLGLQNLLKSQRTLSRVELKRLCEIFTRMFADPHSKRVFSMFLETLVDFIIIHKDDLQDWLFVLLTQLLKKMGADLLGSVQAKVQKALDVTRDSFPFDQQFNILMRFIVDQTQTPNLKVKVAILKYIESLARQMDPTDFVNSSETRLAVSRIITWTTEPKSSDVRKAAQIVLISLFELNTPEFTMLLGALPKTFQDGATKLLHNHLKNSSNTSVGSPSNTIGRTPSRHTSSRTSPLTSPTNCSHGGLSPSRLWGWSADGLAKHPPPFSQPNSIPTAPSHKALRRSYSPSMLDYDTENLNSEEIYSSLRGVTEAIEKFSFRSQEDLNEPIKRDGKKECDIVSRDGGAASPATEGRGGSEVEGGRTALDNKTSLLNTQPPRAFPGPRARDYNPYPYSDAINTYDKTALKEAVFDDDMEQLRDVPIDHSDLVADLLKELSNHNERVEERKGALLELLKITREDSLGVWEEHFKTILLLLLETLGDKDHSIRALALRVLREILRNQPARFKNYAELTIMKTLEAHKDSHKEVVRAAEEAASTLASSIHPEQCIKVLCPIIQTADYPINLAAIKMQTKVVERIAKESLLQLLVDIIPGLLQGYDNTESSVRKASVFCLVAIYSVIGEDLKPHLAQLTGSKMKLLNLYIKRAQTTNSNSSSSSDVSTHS
active: vorinostat -0.317
inactive: nilotinib -0.015 | [1] 0.021 | dasatinib -0.097 | [2] 0.013 | [3] 0.016 | quisinostat -0.085 | tipifarnib -0.051 | [4] -0.022 | [5] 0.012 | [6] -0.018 | [7] 0.018 | silmitasertib -0.015 | [8] -0.022 | entospletinib 0.029

CIC (UniProt I3L2J0)
inactive: nilotinib 0.045 | [1] 0.024 | dasatinib 0 | [2] 0.001 | [3] 0.006 | quisinostat 0.027 | tipifarnib -0.087 | [4] -0.053 | [5] -0.073 | [6] 0.014 | [7] -0.002 | vorinostat -0.108 | silmitasertib -0.011 | [8] 0.075 | entospletinib 0.033

CXorf38 (UniProt Q8TB03)
Sequence of UniProt Q8TB03 (Q8TB03 whole entry, looked up): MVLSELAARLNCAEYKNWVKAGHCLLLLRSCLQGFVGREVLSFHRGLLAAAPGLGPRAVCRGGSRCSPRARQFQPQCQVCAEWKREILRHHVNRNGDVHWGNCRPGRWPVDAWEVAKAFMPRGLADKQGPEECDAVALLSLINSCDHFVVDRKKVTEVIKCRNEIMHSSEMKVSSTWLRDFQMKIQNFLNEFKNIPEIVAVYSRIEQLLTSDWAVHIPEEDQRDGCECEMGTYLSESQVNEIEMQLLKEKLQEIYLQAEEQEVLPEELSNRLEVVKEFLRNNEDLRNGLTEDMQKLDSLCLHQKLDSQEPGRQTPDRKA
active: vorinostat -0.227
inactive: nilotinib 0.029 | [1] 0.013 | dasatinib -0.04 | [2] 0.053 | [3] -0.034 | quisinostat 0.004 | tipifarnib 0.002 | [4] 0.006 | [5] 0.049 | [6] 0.009 | [7] 0.092 | silmitasertib -0.013 | [8] 0.042 | entospletinib -0.073

CSNK1E (UniProt P49674)
Sequence of UniProt P49674 (P49674 whole entry, looked up): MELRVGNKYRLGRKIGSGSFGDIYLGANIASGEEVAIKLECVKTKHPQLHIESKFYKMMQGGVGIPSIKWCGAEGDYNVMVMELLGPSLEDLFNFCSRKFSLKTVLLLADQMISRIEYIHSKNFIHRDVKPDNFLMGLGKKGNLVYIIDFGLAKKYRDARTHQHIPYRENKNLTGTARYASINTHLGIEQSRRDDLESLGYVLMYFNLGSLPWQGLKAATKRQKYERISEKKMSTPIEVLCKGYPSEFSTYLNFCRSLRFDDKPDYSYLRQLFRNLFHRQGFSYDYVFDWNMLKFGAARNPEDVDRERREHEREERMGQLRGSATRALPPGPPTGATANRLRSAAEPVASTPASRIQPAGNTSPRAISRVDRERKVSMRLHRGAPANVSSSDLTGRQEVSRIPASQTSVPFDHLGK
active: vorinostat -0.419
inactive: nilotinib -0.025 | [1] -0.008 | dasatinib 0.053 | [2] 0.091 | [3] -0.078 | quisinostat -0.075 | tipifarnib -0.092 | [4] 0.059 | [5] 0.055 | [6] -0.06 | [7] 0.016 | silmitasertib 0.206 | [8] 0.01 | entospletinib 0.012

DCP2 (UniProt Q8IU60)
active: vorinostat -0.446
inactive: nilotinib -0.065 | [1] -0.051 | dasatinib 0.009 | [2] 0.032 | [3] -0.018 | quisinostat -0.094 | tipifarnib -0.012 | [4] 0.014 | [5] 0.03 | [6] 0.024 | [7] -0.02 | silmitasertib -0.033 | [8] 0.085 | entospletinib -0.001

CMSS1 (UniProt Q9BQ75)
active: vorinostat -0.272
inactive: nilotinib -0.025 | [1] 0.014 | dasatinib -0.019 | [2] 0 | [3] 0.014 | quisinostat 0.023 | tipifarnib 0.06 | [4] 0.013 | [5] 0.004 | [6] 0.031 | [7] 0.025 | silmitasertib 0.038 | [8] -0.024 | entospletinib -0.013

CUEDC2 (UniProt Q9H467)
inactive: nilotinib -0.038 | [1] 0.055 | dasatinib 0.015 | [2] 0.028 | [3] 0.009 | quisinostat -0.046 | tipifarnib 0.009 | [4] -0.012 | [5] -0.021 | [6] 0.016 | [7] -0.01 | vorinostat 0.151 | silmitasertib -0.012 | [8] 0.003 | entospletinib 0.066

CNOT4 isoform 6 (UniProt O95628)
inactive: nilotinib -0.004 | [1] 0.053 | dasatinib 0.034 | [2] 0.057 | [3] 0.013 | quisinostat 0.107 | tipifarnib -0.018 | [4] 0.041 | [5] -0.022 | [6] 0.008 | [7] -0.028 | vorinostat 0.046 | silmitasertib -0.032 | [8] -0.057 | entospletinib -0.011

DHRS3 (UniProt O75911)
Sequence of UniProt O75911 (O75911 whole entry, looked up): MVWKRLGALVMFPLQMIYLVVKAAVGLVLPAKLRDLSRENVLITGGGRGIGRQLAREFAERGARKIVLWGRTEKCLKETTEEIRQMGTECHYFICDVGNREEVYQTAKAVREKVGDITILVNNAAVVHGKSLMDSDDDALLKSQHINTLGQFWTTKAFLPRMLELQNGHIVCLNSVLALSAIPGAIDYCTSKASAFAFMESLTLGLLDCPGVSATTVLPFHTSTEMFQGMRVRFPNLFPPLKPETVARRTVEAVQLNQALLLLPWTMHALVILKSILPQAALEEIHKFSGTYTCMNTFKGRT
active: dasatinib 0.23
inactive: nilotinib 0.007 | [1] 0.005 | [2] -0.028 | [3] 0.024 | quisinostat -0.031 | tipifarnib 0.06 | [4] 0.019 | [5] -0.078 | [6] -0.044 | [7] 0.032 | vorinostat -0.055 | silmitasertib -0.062 | [8] 0.025 | entospletinib 0.096

CSDE1 isoform 4 (UniProt O75534)
inactive: nilotinib 0.01 | [1] -0.018 | dasatinib -0.012 | [2] 0.001 | [3] 0.048 | quisinostat 0.014 | tipifarnib 0.012 | [4] 0.041 | [5] -0.009 | [6] -0.016 | [7] -0.004 | silmitasertib 0.015 | [8] -0.009 | entospletinib 0.04
active: vorinostat -0.33

DICER1 (UniProt Q9UPY3)
inactive: nilotinib 0.014 | [1] -0.014 | dasatinib -0.005 | [2] 0.045 | [3] -0.03 | quisinostat -0.072 | tipifarnib 0 | [4] 0.051 | [5] 0.045 | [6] -0.068 | [7] 0.022 | silmitasertib 0.042 | [8] 0.001 | entospletinib -0.004
active: vorinostat -0.58

CTNND1 isoform 3 (UniProt O60716)
inactive: nilotinib -0.027 | [1] -0.02 | dasatinib 0.006 | [2] -0.017 | [3] 0.009 | quisinostat -0.065 | tipifarnib -0.06 | [4] 0.027 | [5] 0.065 | [6] -0.065 | [7] -0.017 | silmitasertib 0.034 | [8] -0.014 | entospletinib -0.005
active: vorinostat -0.371

DMXL1 (UniProt Q9Y485)
active: vorinostat -0.237
inactive: nilotinib 0.03 | [1] 0.006 | dasatinib -0.017 | [2] -0.005 | [3] 0.025 | quisinostat -0.009 | tipifarnib -0.015 | [4] 0.01 | [5] 0.014 | [6] 0.034 | [7] 0.022 | silmitasertib 0.044 | [8] -0.013 | entospletinib 0.022

CLIC2 (UniProt O15247)
Sequence of UniProt O15247 (O15247 whole entry, looked up): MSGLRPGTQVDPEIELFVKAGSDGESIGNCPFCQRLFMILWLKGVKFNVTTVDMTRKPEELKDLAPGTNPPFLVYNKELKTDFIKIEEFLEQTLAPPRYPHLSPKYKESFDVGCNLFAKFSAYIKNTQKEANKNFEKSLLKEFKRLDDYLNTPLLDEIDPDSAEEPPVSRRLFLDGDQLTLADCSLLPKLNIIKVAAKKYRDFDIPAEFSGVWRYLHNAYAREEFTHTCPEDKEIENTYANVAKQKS
inactive: nilotinib 0.029 | [1] -0.032 | dasatinib -0.017 | [2] 0.004 | [3] -0.022 | quisinostat -0.019 | tipifarnib -0.024 | [4] 0.023 | [5] 0.004 | [6] -0.005 | [7] 0.022 | silmitasertib -0.018 | [8] 0.029 | entospletinib 0.005
active: vorinostat -0.369

CSTF2 (UniProt P33240)
inactive: nilotinib 0.031 | [1] 0.038 | dasatinib 0.03 | [2] -0.017 | [3] -0.029 | quisinostat 0.033 | tipifarnib -0.021 | [4] -0.013 | [5] -0.007 | [6] 0.052 | [7] 0.001 | vorinostat 0.046 | silmitasertib 0.007 | [8] 0.013 | entospletinib -0.045

COTL1 (UniProt Q14019)
inactive: nilotinib 0.021 | [1] 0.003 | dasatinib 0.024 | [2] 0.031 | [3] 0.023 | quisinostat 0.017 | tipifarnib 0.055 | [4] -0.075 | [5] -0.028 | [6] -0.011 | [7] -0.03 | vorinostat 0.147 | silmitasertib 0 | [8] -0.021 | entospletinib 0.023

DLG3 isoform 2 (UniProt Q92796)
inactive: nilotinib -0.036 | [1] 0.027 | dasatinib -0.062 | [2] 0.146 | [3] -0.004 | quisinostat -0.007 | tipifarnib 0.085 | [4] -0.03 | [5] -0.031 | [6] -0.049 | [7] 0.067 | vorinostat -0.023 | silmitasertib -0.025 | [8] -0.036 | entospletinib -0.007

DPM1 (UniProt O60762)
Sequence of UniProt O60762 (O60762 whole entry, looked up): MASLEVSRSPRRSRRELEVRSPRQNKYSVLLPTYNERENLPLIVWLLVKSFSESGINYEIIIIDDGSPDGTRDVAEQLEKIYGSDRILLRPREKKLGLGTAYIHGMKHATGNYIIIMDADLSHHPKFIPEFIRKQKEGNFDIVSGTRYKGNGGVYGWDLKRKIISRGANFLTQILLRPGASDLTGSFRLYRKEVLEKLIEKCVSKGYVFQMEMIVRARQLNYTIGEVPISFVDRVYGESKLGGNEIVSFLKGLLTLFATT
inactive: nilotinib 0.013 | [1] 0.019 | dasatinib 0.028 | [2] -0.014 | [3] 0.044 | quisinostat 0.057 | tipifarnib 0.03 | [4] 0.038 | [5] 0.019 | [6] -0.057 | [7] 0.05 | vorinostat -0.01 | silmitasertib -0.016 | [8] -0.011 | entospletinib 0.02

DHCR7 (UniProt Q9UBM7)
Sequence of UniProt Q9UBM7 (Q9UBM7 whole entry, looked up): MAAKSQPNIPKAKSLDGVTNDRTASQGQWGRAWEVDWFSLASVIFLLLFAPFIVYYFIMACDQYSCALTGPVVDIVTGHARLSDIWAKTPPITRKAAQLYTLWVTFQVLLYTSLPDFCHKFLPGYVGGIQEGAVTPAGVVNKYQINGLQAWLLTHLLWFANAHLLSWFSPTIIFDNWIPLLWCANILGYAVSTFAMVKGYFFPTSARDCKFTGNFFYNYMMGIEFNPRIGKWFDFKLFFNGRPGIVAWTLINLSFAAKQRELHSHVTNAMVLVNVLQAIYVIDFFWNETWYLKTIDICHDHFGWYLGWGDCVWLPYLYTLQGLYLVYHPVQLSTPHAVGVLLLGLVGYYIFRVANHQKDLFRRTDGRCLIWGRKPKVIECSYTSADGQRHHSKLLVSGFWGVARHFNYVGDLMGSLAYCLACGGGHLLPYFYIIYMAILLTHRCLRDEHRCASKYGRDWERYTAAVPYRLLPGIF
inactive: nilotinib -0.013 | [1] 0.016 | dasatinib 0.011 | [2] 0 | [3] 0.013 | quisinostat 0.234 | tipifarnib 0.015 | [4] 0.029 | [5] 0.008 | [6] 0.047 | [7] -0.098 | vorinostat -0.022 | silmitasertib 0.03 | [8] -0.004 | entospletinib 0.078
